Source: PubChem
Only a selection was taken, and hits are over-represented in it overall.
KDM5B inhibitor: inhibitors of human KDM5B histone demethylase; KDM5B demethylase, FDH-coupled NADH fluorescence (FDH is formaldehyde dehydrogenase); 220,000 compounds, 2.6% hits; Q9UGL1; Potency, µM (series often up to 57.7 µM), actives largely listed as inhibitors; active means well fitted inhibition curve with a large enough effect; further: 0% is about no effect; nearly all actives have a fitted effect of over 70% in size
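Measured: NADH fluorescence change, 30 min, RT. System: KDM5BΔAP 200 nM final, H3K4me3 peptide, α-KG, Fe(II), ascorbate, NAD⁺ plus FDH, pH 7.5 HEPES. Compounds: titrated, 10 min pre-incubation with enzyme.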
* = called active by the depositor; i = inactive. Potency means the concentration at half of the fitted maximal effect.

SMILES | KDM5B inhibitor
CCC1(c2ccccc2)NC(=O)N(NC(=O)c2nn(C)c(=O)c3ccccc23)C1=O (stereo unspecified) | i
O=C1CCCN1Cc1nc(-c2ccc(F)c(Cl)c2)no1 | i
Cn1ccnc1C(O)c1cc2n(n1)CCN(C/C=C/c1ccccc1)C2 (stereo unspecified) | i
CCOc1ccccc1NC(=O)CSc1nnc(-n2nc(C)cc2C)n1N | i
COc1ccc(CN2CCNc3cnc(Nc4cccnc4)cc3C2)cc1O | 35µM*
COC(=O)[C@@H]1Cc2c([nH]c3ccccc23)[C@H]2C[C@@H](NCCNC(C)=O)C[C@@H](c3ccc(-c4ccccc4)cc3)N21 | i
COc1ccc(Cc2nc3nccc(-c4ccc(F)cc4OC)n3n2)cc1 | 18µM*
CSCCC(=O)N1CCC2(CCN(Cc3ccccn3)CC2)C(CO)C1 (stereo unspecified) | i
CC(C)NC(=O)c1nc(-c2ccc(Cl)cc2)c2ccccn12 | 89µM*
O=C(CCc1nnn2c1CN(C(=O)NCCc1ccccc1)CC2)N1CCCC1 | i
Cc1ccc(NC(=O)CC2CC3CCC2C3)cc1 (stereo unspecified) | i
C[C@@H](NC(=O)Nc1ccc(Cl)cc1)c1onc(-c2ccccc2)c1C(=O)O | i
C=CCOc1ccc(CNCc2ccco2)cc1 | i
CCOC(=O)N1CCC(NC(=O)c2ccccc2C(=O)O)CC1 | i
CN1C[C@@H](NC(=O)CC(C)(C)CC(=O)O)C[C@H]1c1nc(-c2ccccc2)no1 | i
Cc1nn(Cc2cc(=O)oc3c(C)c(O)ccc23)c(=O)c(C#N)c1C | i
O=C(C(=O)N1CCN(C(=O)c2cc3ccccc3[nH]2)CC1)N1CCCC1 | i
CCc1ccc(NC(=O)N2CCc3c(c4ccccc4n3C)C2)cc1 | 28µM*
O=C(NCCc1cnc[nH]1)c1cc(-c2ccccc2F)cc2c1OCCN2Cc1cccnc1 | 22µM*
COc1ccc(-c2noc([C@@H]3CCCN3C(=O)Cc3ccc(F)cc3)n2)cc1 | i
Cc1nc2scc(CC(=O)NCCC(C)C)n2c(=O)c1-c1cc(C)n(-c2cc(F)ccc2F)n1 | 28µM*
COc1ccc(C(=O)c2c(N)c(C#N)c3n2CCC3)cc1 | i
CC1=C[C@@H](CN2CCC(C)CC2)[C@H](C(C)C)C[C@H]1Cc1nnc(-c2cccnc2)o1 | i
CNC(=O)c1cc(-c2ccc(CO)cc2)cc2c1OCCN2Cc1cccnc1 | 28µM*
COc1cccc([C@H]2CN(C(=O)c3ccc4cc[nH]c4c3)C[C@@H]2N)c1 | 32µM*
SMILES | KDM5B inhibitor
COc1ccc(-c2nn(-c3ccccc3)cc2CN2CCN(C)CC2)c(F)c1 | i
O=C(Cc1ccc(Cl)cc1)NCc1nnc2c(-c3nc(C4CC4)no3)cccn12 | 28µM*
O=C(NC1CCCCC1)N[C@H]1CCN2C(=O)c3cc(-c4ccccc4)ccc3NC(=O)[C@H]12 | i
O=C(CSc1nc(C(F)(F)F)nc2ccccc12)NC1CCCCCC1 | i
CCOc1ccc(NC(=O)/C=C/Sc2ccccc2)cc1 | i
CCOc1ccc(CN2CCN(c3cc(C)nc(NC)n3)CC2CCO)cc1 (stereo unspecified) | i
Cn1nccc1C(O)c1cc2n(n1)CCN(CC(=O)NCc1ccco1)C2 (stereo unspecified) | i
CC(C)(C)C(=O)/C=c1/[nH]c(=O)/c(=C/c2cccc(C(F)(F)F)c2)s1 | i
COc1cc(Cl)ccc1-c1cccc(COc2cnc3c(ccn3CC(=O)O)c2)c1 | 35µM*
CC(C)N(c1ccccc1)c1ccc(NC(=O)c2cccc(N(C)C)c2)cc1 | i
O=C(O)c1ccc(CNC2C3CC4CC(C3)CC2C4)cc1 (stereo unspecified) | i
Cc1ccc(C(CC(=O)N2CCc3ccccc3C2)c2cn(C)c3ccccc23)cc1 (stereo unspecified) | 18µM*
CCOCC(=O)N1c2ccccc2CC1c1noc(C(C)C)n1 (stereo unspecified) | i
CCc1ncc(C(=O)N2CCCC(CCc3cccc(C(F)(F)F)c3)C2)cn1 (stereo unspecified) | i
O=C(N[C@H]1CO[C@H]2[C@@H]1OC[C@@H]2Nc1nccc(-c2ccc(-c3ccccc3)cc2)n1)c1ccc2c(c1)OCO2 | i
Cc1nn(CC(=O)c2cc(C)n(CCC(C)C)c2C)c(=O)c(C#N)c1C | i
O=C(Nc1ccc(F)cc1F)C1CC2CCC1C2 (stereo unspecified) | i
CSc1cccc(NC(=O)CCc2ncc(-c3c(F)cccc3F)o2)c1 | i
COc1ccccc1CCNC(=O)c1cccc(N2CCCCS2(=O)=O)c1 | i
CN(C)C(=O)N1Cc2ccccc2OC2(CCN(C(=O)c3ccnc(N)c3)CC2)C1 | 89µM*
COCCn1cnc2ccc(-c3ccsc3)nc2c1=O | 35µM*
Fc1ccc(OC2CN(Cc3ccccc3)C2)cc1F | i
CC(=O)N1CCN(C(=O)Cn2ccc3cc(OCc4ccccc4)ccc32)CC1 | i
O=C(NCc1ccc(Cl)cc1Cl)C1CCCN(c2ncnc3nc[nH]c23)C1 (stereo unspecified) | i
CC(C)c1ccccc1NC(=S)NCCc1ccc(Cl)cc1 | i
SMILES | KDM5B inhibitor
COc1ccc(CN2CCc3nc(C(=O)NCc4cccc(F)c4)oc3CC2)cc1OC | i
CC(C)N(Cc1ccccc1)S(=O)(=O)c1cccc2nsnc12 | i
CC1CCC(NC(=O)c2ccccc2S(C)(=O)=O)CC1 (stereo unspecified) | i
NS(=O)(=O)c1ccc(N/N=C/c2cccc3ccccc23)c([N+](=O)[O-])c1 | i
O=C(Nc1ccc(Cl)cc1)N1Cc2[nH]cnc2C[C@H]1c1nc(-c2ccc(F)c(Cl)c2)no1 | i
Cc1cc2oc(=O)cc(COC(=O)CCCN=C3NS(=O)(=O)c4ccccc43)c2cc1C | i
O=c1[nH]c(-c2ccc(F)cc2)nc2c1CCN(S(=O)(=O)c1cccs1)C2 | 32µM*
Oc1ccc(-c2nc(-c3ccc(Cl)cc3)cs2)cc1 | i
O=C(Nc1cccc(C(F)(F)F)c1)c1nc2c(o1)CCN(Cc1cccc(F)c1)CC2 | 28µM*
CN(Cc1ccc(Cl)c(Cl)c1)C(=O)Cn1nnn(-c2cccs2)c1=O | i
O=C(N[C@@H]1CCC[C@@H]1C(=O)N1CCN(c2ncccn2)CC1)c1ccncc1 | i
O=C(NCc1ccc(F)cc1)c1nc(-c2ccc(F)cc2)c2cnccn12 | 35µM*
COc1ccc(C2(C(=O)N3CCN(c4ncccn4)CC3)CCOCC2)cc1 | i
O=C(OCCCc1ccccc1)c1cccnc1 | i
O=C1Cc2c(-c3ccc4c(c3)OCO4)n[nH]c2CN1CC1CCOCC1 | i
CNC(=O)c1cnn2c1CN(C(=O)c1ccccc1F)CC2 | i
O=C(N[C@H]1C[C@H]2C(=O)NC[C@@H](CCC(=O)N3CCN(c4ccccc4)CC3)N2C1)C1CC1 | i
CN(C)C(=O)N1CCC2(CC1)CN(C(=O)c1ccnc(N)c1)Cc1ccccc1O2 | 79µM*
Cc1c(CC(=O)NCc2cccnc2)c2c(n1CC(C)C)CC(C)(C)CC2=O | i
CC(C)(C)c1ccc(CCC(=O)NC(C(N)=O)c2ccccc2)cc1 (stereo unspecified) | i
COCCN1CC2(CCCN(c3cc(C)c4ccccc4n3)C2)CCC1=O (stereo unspecified) | 28µM*
CN1CCCN(S(=O)(=O)c2cccc(Br)c2)c2ccccc21 | 14µM*
Cc1cc(C(=O)N[C@@H]2CN(Cc3cccnc3)C[C@H]2CN(C)C)n(C)n1 | i
CN(C)c1ccc(CN2Cc3[nH]cnc3C[C@H]2c2nc(-c3ccncc3)no2)cc1 | i
